A number with no mark means an inactive call.

This test in a line: viability profiling in MM1S myeloma cells – cell-based, resazurin fluorescence, basal, 24 h, PK04 Diversity Set, profiling panel (AID 1174). Also: test concentration not given here. To be noted: higher = more signal, called active from +8 up or from −8 down. A general note: The colour change of resazurin is a common sign of viable cells or microbes.
Regarding `C=CCC(OC(C)=O)[C@@H]1[C@@H](N(Cc2ccc(-c3ccccc3)cc2)C(=O)Cc2ccc(OC)cc2)c2cc(OCCCO)ccc2N1C(=O)c1ccc2ccccc2n1` (stereo not given in full), the z-score was 0.525.
In the case of `COc1ccc(C#Cc2ccc3c(c2)[C@]2(C(=O)N3)[C@H](C(=O)NC[C@H](O)c3ccccc3)[C@H]3C(=O)O[C@H](c4ccccc4)[C@H](c4ccccc4)N3[C@@H]2c2ccc(OCCO)cc2)cc1`, the z-score was -1.16.
To `COCCOC(=O)N1C(=O)[C@@]2(c3cc(C#CC4(O)CCCCCC4)ccc31)[C@H](C(=O)N1CCCCCCC1)[C@H]1C(=O)O[C@H](c3ccccc3)[C@H](c3ccccc3)N1[C@@H]2c1ccccc1OCCO` belongs -0.297; to `COC(=O)c1ccc(OC)c(/C=C\CC(OC(C)=O)c2ccccc2)c1` (stereo not given), -0.345; to `Cc1ccc([C@H]2C(C(=O)O)=C[C@@H](C)N2S(=O)(=O)c2ccc(C)cc2)cc1`, -0.612.
Take `NCCCCCCNC(=O)[C@H]1C[C@H]2C(=O)NCC(=O)N2[C@H]1c1cccc(OCCO)c1`: the z-score was 0.724.
With `COc1ccc(CCN2C(=O)[C@@]3(Cc4ccccc42)c2ccccc2C(=O)N(Cc2ccccc2Cl)[C@H]3c2ccc(CO)cc2)cc1`, the z-score is 0.249.
Consider `C=CC[C@@H](OC(=O)Nc1ccc(OC)cc1)c1ccc(O)c2ccccc12`, for which the z-score was -6.13.
As to `CC(C)C[C@@H]1NC(=O)[C@@H]2C[C@H](C(=O)NCCCCCC[N+](C)(C)C)[C@H](c3ccc(O)cc3)N2C1=O`, the z-score is 0.181.
To `O=C1C=CC(=O)[C@@H]2CC(COc3ccccc3)=C3[C@@H](CCc4ccccc4)OB(O)C[C@@H]3[C@H]12` belongs -0.971; to `CN(C)CCCCNC(=O)[C@H]1C[C@H]2C(=O)N[C@@H](Cc3ccccc3)C(=O)N2[C@H]1c1ccc(O)cc1`, -0.0866; to `CCCC[C@H]1OB(O)C[C@H]2C1=C(C)C[C@H]1C(=O)N(Cc3ccccc3)C(=O)[C@H]12`, 0.355.
To `C=C[C@@H](COC(C)=O)N(Cc1ccc([N+](=O)[O-])cc1)S(=O)(=O)c1ccc(Br)cc1` belongs 0.417; to `COc1ccc([Si](C)(C)[C@@H]2[C@@H](CCn3cc([C@H](O)c4ccccc4)nn3)O[C@]3(C(=O)N(Cc4ccc(N5C(=O)c6cccc7cccc5c67)cc4)c4ccccc43)[C@H]2C)cc1`, -1.66.
In the case of `CC(C)(C)OC(=O)CC[C@@]1(C(=O)NCCN2CCOCC2)N=C(c2ccc(OCCCO)cc2)O[C@@H]1c1ccccc1`, the z-score is 0.596.
To `O=C1O[C@@H](c2ccccc2)[C@@H](c2ccccc2)N2[C@@H](c3ccccc3OCCO)[C@]3(C(=O)Nc4ccc(C#CC5(O)CCCCCC5)cc43)[C@@H](C(=O)Nc3nc4ccccc4s3)[C@H]12` belongs -3.35; to `COCCOC(=O)N1C(=O)[C@@]2(c3cc(C#CCNC(N)=O)ccc31)[C@H](c1ccc(OCCO)cc1)N1[C@H](c3ccccc3)[C@H](c3ccccc3)OC(=O)[C@H]1[C@@H]2C(=O)N1CCc2cc(OC)c(OC)cc2C1`, 0.296.
To `CCOC(=O)C[C@H]1[C@H](OC(=O)c2ccc(C(=O)c3ccccc3)cc2)[C@@H](NC(=O)C2CCCCC2)c2cc(OCCCO)ccc2N1C(=O)c1ccccc1` belongs -0.239.
As to `CC(C)=CCCC(C)=CC(O)C1C=CC2C(=O)N(c3ccccc3)C(=O)C2N1Nc1ccccc1` (stereo not given), the z-score is -1.49.
Take `COC(=O)[C@@]1(Cc2ccc(OC)cc2)[C@H]2c3cc(C(=O)N4CCCC4)n(CCc4c[nH]c5cc(F)ccc45)c3C[C@H]2CN1C(=O)c1ccccc1`: the z-score is -0.502.
With `Cc1ccc(F)cc1S(=O)(=O)N[C@@H]1CCN(Cc2ccc(-c3ccccc3)cc2)C1`, the z-score is -3.27.
As for `COC(=O)[C@@]1(Cc2ccc(OC)cc2)[C@H]2c3cc(C(=O)N(C)C)n(Cc4c(OC)[nH]cc(C)c4=O)c3C[C@H]2CN1C(=O)c1ccccc1`, the z-score was -2.62.
For the compound `[N-]=[N+]=Nc1ccccc1[C@H]1OC(c2ccc(OCCCO)cc2)=N[C@@]1(CCS(=O)(=O)c1ccccc1)C(=O)O`, the z-score is 0.169.
To `COC(=O)c1ccc(C(O)C2C=CC3C(=O)N(C)C(=O)C3N2NC(=O)OC(C)(C)C)o1` (stereo not given) belongs -0.29; to `CC=CC(O)C1C=CC2C(=O)N(c3ccccc3)C(=O)C2N1Nc1ccc(C(C)C)cc1` (stereo not given), -0.785.

The values are drawn from PubChem BioAssay.
